# How the values were obtained:
# Conditions in all cases: concentration: 1 μM,replicates: in singlicate; n = 1
# TESK1 = tested on: TESK1
# TGFBR1 = tested on: TGFBR1
# TGFBR2 = tested on: TGFBR2
# TIE1 = tested on: TIE1
# TIE2 = tested on: T1, TIE2
# T1 construct: gene TEK
# TLK1 = tested on: TLK1
# TLK2 = tested on: TLK2
# TNIK = tested on: TNIK
# TNK1 = tested on: TNK1
# TNK2 = tested on: TNK2
# 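Also: KINOMEscan kinase panel screen.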
SMILES,%Inh (TESK1) [%],%Inh (TGFBR1) [%],%Inh (TGFBR2) [%],%Inh (TIE1) [%],%Inh (TIE2) [%],%Inh (TLK1) [%],%Inh (TLK2) [%],%Inh (TNIK) [%],%Inh (TNK1) [%],%Inh (TNK2) [%]
Cl.c1ccc(Oc2ccc(Nc3ccnc4cc(-c5ccc(CN6CCNCC6)o5)ccc34)cc2)nc1 [GW567142],0,21,0,0,0,9,1,0,61,38
O=C(NCC1CC1)c1ccc(-c2cc(C(=O)NC3CC3)ccc2F)cc1 [GW810445],0,27,0,0,0,0,0,0,30,0
O=C(Nc1ccccc1)c1cccc(Oc2ccc3nccn3n2)c1,0,0,0,94.1,0,100,0,0,33,0
CC(C)S(=O)(=O)N1CCN(Cc2ccc3c(c2)nc(NC(=O)c2ccsc2)n3C[C@H](O)c2ccccc2)CC1 [GW635815],37,0,0,28,0,0,0,65,79,19
C[C@@H](Oc1cc(-n2cnc3cc(-c4cnn(C)c4)ccc32)sc1C(N)=O)c1ccccc1Cl [GSK580432],37,0,0,94.2,82,0,0,48,59,64
CS(=O)(=O)Nc1ccc(-c2ccnc3[nH]ccc23)cc1 [GSK993273],4,0,0,28,3,63,63,32,0,14
O=C(Nc1ccc(Oc2ccc3nc(NC(=O)C4CC4)cn3n2)c(F)c1)c1cccn(-c2ccccc2)c1=O,17,9,9,92.2,90.1,0,0,34,59,0
